In PubChem BioAssay AID589 (National Center for Advancing Translational Sciences (NCATS), 2007):
Out of some 59,000 compounds screened, about 6,200 (11%) were called active. Roughly 9% stayed inconclusive and do not appear here. Cut-off read from the data, not from the text of the source: active = max dye-equivalent concentration above about 10 nM; inconclusive = mostly about 1.1 nM to 9.6 nM; inactive = weaker than that. For the sample, actives were picked, then their nearest neighbours and some compounds at random.

Assay: qHTS Assay for Spectroscopic Profiling in 4-MU Spectral Region
Details: compound autofluorescence, 340/450 nm, 4-MU equivalents; stronger effect = higher value
Method in brief: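 Compounds in 100 mM Tris, pH 8.0, sat 15 min at room temperature before fluorescence was read at 340 nm excitation/450 nm emission; a per-plate six-point 4-MU standard curve converted signals to dye-equivalent concentration at each compound concentration.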

Row | SMILES | max dye-equivalent concentration
1 | Cc1ccccc1NC(=O)c1cc(S(=O)(=O)N2CCOCC2)cs1 | inactive
2 | O=C(O)CN1C(=O)CC(Cc2ccccc2)C1=O (configuration not stated) | inactive
3 | C[C@H](NC(=O)NCCc1ccccc1)C(=O)O | inactive
4 | Cc1ccc(OCC(=O)Nc2ccc(-c3nnc(-c4ccco4)o3)cc2)cc1 | inactive
5 | O=C1CCC(C(=O)Nc2ccc(OC(F)F)cc2)N1 (configuration not stated) | 18 nM (active)
6 | Cc1ccc(CNC(=O)CN2CCN(Cc3ccc(Cl)cc3)C2=O)cc1 | inactive
7 | COc1ccc(-c2c3c(=O)n(C)c(=O)n(C)c3cn2-c2cccc(OC)c2)cc1 | 12 nM (active)
8 | CC(C)n1c(SCC(=O)Nc2ccccc2N2CCCCC2)nc2c1c(=O)n(C)c(=O)n2C | inactive
9 | O=c1[nH]c(-c2ccccc2)c(-c2ccccc2)[nH]1 | 18 nM (active)
10 | COc1ccc(CCN(Cc2cc3cccc(C)c3[nH]c2=O)C(=O)N2CCCC2)cc1OC | inactive
11 | CCCC(=O)N(CCc1ccccc1)Cc1nc2ccccc2c(=O)[nH]1 | inactive
12 | COC(=O)c1ccc(Oc2nc(Nc3ccc(F)cc3)nc(N3CCCC3)n2)cc1 | inactive
13 | CCOC(=O)c1c(NC(=O)c2cccs2)sc(C)c1C | 190 nM (active)
14 | CCCCn1c(CN2CCN(CCO)CC2)nc2ccccc21 | inactive
15 | COc1cccc(Cn2c(=O)c(-c3cc(F)cc(F)c3)nc3cnc(OC)nc32)c1 | inactive
16 | CCSC1=C(C#N)C(=O)n2c1cc1c2CCCC1 | inactive
17 | CCOC(=O)CSc1nnc(NC(=O)c2cccc(S(=O)(=O)N3CCCCC3)c2)s1 | inactive
18 | COc1ccc(OC)c(NC(=O)CCN2CCC(C)CC2)c1 | inactive
19 | Nc1nonc1-c1nc2ccccc2n1Cc1ccc(F)cc1 | inactive

Row | SMILES | max dye-equivalent concentration
20 | COC(=O)c1[nH]c2ccccc2c1NS(=O)(=O)c1ccc(OC)cc1OC | inactive
21 | COc1ccc(N2CCN(C(c3cc4ccc(C)cc4[nH]c3=O)c3nnnn3C3CCCC3)CC2)cc1 (configuration not stated) | inactive
22 | CCOc1ccc2cc(C#N)c(SCC(=O)OC)nc2c1 | 37 nM (active)
23 | COc1ccc2nc(N3CCCC(O)C3)c(C#N)cc2c1 (configuration not stated) | 170 nM (active)
24 | Nc1cc(=O)nc(SCc2ccccc2)n1Cc1ccco1 | inactive
25 | O=C(Oc1cccnc1)c1cc2ccccc2oc1=O | 82 nM (active)
26 | O=C(NCc1ccco1)c1cc(-c2cccnc2)nc2ccc(Cl)cc12 | inactive
27 | COC(=O)C1=C(C)NC(=O)NC1/C=C/c1ccccc1 (configuration not stated) | inactive
28 | O=c1[nH]c(CSc2ncc(-c3ccc(F)cc3)n2Cc2ccco2)nc2ccccc12 | inactive
29 | Cc1cc(C)c2c(n1)nn1c(N3CCOCC3)cc(C)nc21 | 6300 nM (active)
30 | Cn1c(C(=O)NCCN2CCc3ccccc3C2)cc2c(=O)[nH]c3ccccc3c21 | inactive
31 | CC(=O)Nc1ccc(S(=O)(=O)Nc2cccc(NC(=O)C(C)(C)C)c2)cc1 | inactive
32 | COc1ccc(-n2c(SCC(=O)Nc3ccc4c(c3)OCO4)nnc2C(C)N2CCCCC2)cc1 (configuration not stated) | inactive
33 | O=C(c1ccccc1-c1ccccc1)N1CCOCC1 | inactive
34 | CCc1nnc(NC(=O)C2CCCN2S(=O)(=O)c2ccccc2)s1 (configuration not stated) | 18 nM (active)
35 | O=C(O)C1CC(=O)N(Cc2cccnc2)C1 (configuration not stated) | inactive
36 | O=C(c1ccco1)N1CCC2(CC1)CN(c1ncccn1)C2 | inactive
37 | Cc1ccc(Oc2nc3ccccc3n3c(C)nnc23)cc1 | inactive
38 | COc1cc(C2C3C(=O)N(c4ccccc4)C(=O)C3ON2c2ccccc2)ccc1O (configuration not stated) | inactive

Row | SMILES | max dye-equivalent concentration
39 | CC(=O)/C(=N\N=C(N)N)c1ccccc1 | inactive
40 | Cc1ccc(-n2ncc3c(N4CCN(c5ccc(F)cc5)CC4)ncnc32)c(C)c1 | inactive
41 | COC(=O)CN(c1cccc(C(C)=O)c1)S(C)(=O)=O | inactive
42 | CCOc1nc(-c2ccc(OC)cc2)ccc1-c1noc(-c2cc(OC)c(OC)c(OC)c2)n1 | 57 nM (active)
43 | O=c1c2cc3c(=O)n(CC4CCCO4)c(=O)c3cc2c(=O)n1CC1CCCO1 (configuration not stated) | inactive
44 | CCC(Oc1ccccc1)C(=O)NCc1cccnc1 (configuration not stated) | inactive
45 | O=C(CN(CC1CCCO1)C(=O)CNS(=O)(=O)c1ccccc1)NCc1ccccc1 (configuration not stated) | inactive
46 | O=c1c(-c2ccc3c(c2)OCCO3)c(C(F)(F)F)oc2cc(O)cc(O)c12 | inactive
47 | N#CNC1=NCN(CCc2ccccc2)CN1 | inactive
48 | CCc1ccc(CCC(=O)Nc2ccc(S(N)(=O)=O)cc2)o1 | inactive
49 | CS(=O)(=O)c1ccc2nc(NC(=O)CN3CCCCCC3)sc2c1 | inactive
50 | CCSc1nc2c(c(=O)[nH]1)C(c1cccnc1)C(C(=O)OC(C)C)=C(C)N2 (configuration not stated) | 10 nM (active)
51 | FC(F)(F)c1nnc2sc(-c3ccco3)nn12 | inactive
52 | COCCCNC(=O)c1ccc2c(c1)ncn2-c1ccccc1OC | inactive
53 | Nc1ccc2c3c(cccc13)C(=O)NC2=O | inactive
54 | CC(=O)Cc1nsc(NC(=O)c2ccc(COc3ccc(C)cc3)o2)n1 | inactive
55 | O=S(=O)(c1ccc(Sc2nnc3ccccn23)nc1)N1CCOCC1 | inactive
56 | Cc1ccc(NC(=O)c2nc[nH]c2C(=O)N2CCCCC2)c(C(=O)c2ccccc2)c1 | inactive
57 | Cc1ccccc1NC(=O)NCc1ccco1 | inactive
